Measured values taken from PubChem BioAssay AID1159580 (chemical genetic matrix, 2015).
“And” between values parts separate entries of the source, which are not always exact repeats. Equal entries are not always repeated. The campaign covered roughly 5,500 compounds. About 2,000 (36%) were called active. Not shown: some 18% with an inconclusive outcome. No stated cut-off is given here; in the data, active means normalized growth mostly below about 0.91 (no sharp cut-off); inconclusive means no clear call, values can overlap the other calls; inactive means mostly above about 0.92. The list shows a part of the results.

Assay: chemical genetic growth profiling, strain panel (AID 1159580);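 further: tested at 20 µM; growth read once vehicle control cultures reached saturation at 30 °C; 1 = growth at the plate median or of vehicle wells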
Details: S. cerevisiae deletion strains, growth OD

Measured: normalized growth

COc1ccc2c(c1)OCc1c-2oc2cc(OC)ccc12
active: locus YAL021C, strain ccr4, stronger effect = lower value 0.901 | locus YAL026C, strain drs2, stronger effect = lower value 0.764 | locus YAL030W, strain snc1, stronger effect = lower value 0.919 | locus YBL061C, strain skt5, stronger effect = lower value 0.864 | locus YBR009C, strain hhf1, stronger effect = lower value 0.737 | locus YBR023C, strain chs3, stronger effect = lower value 0.862 | locus YBR231C, strain swc5, stronger effect = lower value 0.909 | locus YBR279W, strain paf1, stronger effect = lower value 0.894 | locus YCL011C, strain gbp2, stronger effect = lower value 0.792 | locus YCL016C, strain dcc1, stronger effect = lower value 0.858 | locus YDR137W, strain rgp1, stronger effect = lower value 0.415 | locus YDR159W, strain sac3, stronger effect = lower value 0.724 | locus YDR297W, strain sur2, stronger effect = lower value 0.894 | locus YDR335W, strain msn5, stronger effect = lower value 0.857 | locus YDR392W, strain spt3, stronger effect = lower value 0.162 | locus YEL003W, strain gim4, stronger effect = lower value 0.806 | locus YEL061C, strain CIN8 (second series), stronger effect = lower value 0.777 | locus YEL061C, strain CIN8, stronger effect = lower value 0.666 | locus YER015W, strain faa2, stronger effect = lower value 0.9 | locus YER016W, strain bim1, stronger effect = lower value 0.87 | locus YER111C, strain swi4, stronger effect = lower value 0.84 | locus YER155C, strain BEM2 (second series), stronger effect = lower value 0.505 | locus YGL173C, strain kem1, stronger effect = lower value 0.851 | locus YGL240W, strain doc1, stronger effect = lower value 0.756 | locus YGL248W, strain PDE1, stronger effect = lower value 0.84 | locus YGL253W, strain hxk2, stronger effect = lower value 0.866 | locus YHR027C, strain rpn1, stronger effect = lower value 0.916 | locus YHR129C, strain ARP1, stronger effect = lower value 0.779 | locus YHR142W, strain chs7, stronger effect = lower value 0.659 | locus YIL066C, strain RNR3, stronger effect = lower value 0.745 | locus YJL095W, strain BCK1 (second series), stronger effect = lower value 0.761 | locus YJL129C, strain trk1, stronger effect = lower value 0.839 | locus YJL164C, strain tpk1, stronger effect = lower value 0.79 | locus YJL166W, strain qcr8, stronger effect = lower value 0.779 | locus YKL160W, strain elf1, stronger effect = lower value 0.748 | locus YKR001C, strain vps1, stronger effect = lower value 0.777 | locus YLL001W, strain dnm1, stronger effect = lower value 0.871 | locus YLR027C, strain aat2, stronger effect = lower value 0.8 | locus YLR039C, strain RIC1, stronger effect = lower value 0.446 | locus YLR221C, strain rsa3, stronger effect = lower value 0.762 | locus YLR258W, strain gsy2, stronger effect = lower value 0.895 | locus YLR262C, strain YPT6 (second series), stronger effect = lower value 0.387 | locus YLR262C, strain YPT6, stronger effect = lower value 0.505 | locus YLR320W, strain mms22, stronger effect = lower value 0.625 | locus YLR342W, strain FKS1, stronger effect = lower value 0.73 | locus YML120C, strain ndi1, stronger effect = lower value 0.842 | locus YMR058W, strain fet3, stronger effect = lower value 0.699 | locus YMR125W, strain sto1, stronger effect = lower value 0.877 | locus YMR205C, strain PFK2, stronger effect = lower value 0.694 | locus YMR231W, strain pep5, stronger effect = lower value 0.912 | locus YNL071W, strain lat1, stronger effect = lower value 0.502 | locus YNL307C, strain MCK1, stronger effect = lower value 0.858 | locus YNL322C, strain KRE1, stronger effect = lower value 0.874 | locus YOR070C, strain gyp1, stronger effect = lower value 0.836 | locus YOR083W, strain WHI5, stronger effect = lower value 0.812 | locus YOR106W, strain vam3, stronger effect = lower value 0.822 | locus YOR184W, strain ser1, stronger effect = lower value 0.821 | locus YOR265W, strain rbl2, stronger effect = lower value 0.928 | locus YOR270C, strain vph1, stronger effect = lower value 0.476 | locus YOR290C, strain snf2, stronger effect = lower value 0.834 | locus YPL051W, strain arl3, stronger effect = lower value 0.677 | locus YPL078C, strain atp4, stronger effect = lower value 0.764 | locus YPL240C, strain hsp82, stronger effect = lower value 0.915
inactive: locus YBR021W, strain FUR4, stronger effect = lower value 0.946 | locus YBR171W, strain sec66, stronger effect = lower value 0.973 | locus YBR229C, strain ROT2, stronger effect = lower value 0.997 | locus YCL029C, strain bik1, stronger effect = lower value 1 | locus YCL069W, strain vba3, stronger effect = lower value 0.945 | locus YCR088W, strain abp1, stronger effect = lower value 0.945 | locus YDL005C, strain med2, stronger effect = lower value 1.02 | locus YDL035C, strain GPR1, stronger effect = lower value 0.955 | locus YDL040C, strain nat1, stronger effect = lower value 0.988 | locus YDL101C, strain DUN1, stronger effect = lower value 0.915 | locus YDL134C, strain PPH21, stronger effect = lower value 0.908 | locus YDL185W, strain tfp1, stronger effect = lower value 1.05 | locus YDL192W, strain arf1, stronger effect = lower value 1.01 | locus YDR001C, strain nth1, stronger effect = lower value 0.989 | locus YDR069C, strain doa4, stronger effect = lower value 0.959 | locus YDR101C, strain arx1, stronger effect = lower value 0.997 | locus YDR150W, strain NUM1, stronger effect = lower value 0.991 | locus YDR162C, strain NBP2, stronger effect = lower value 0.872 | locus YDR195W, strain ref2 1.08 | locus YDR318W, strain mcm21, stronger effect = lower value 0.988 | locus YDR334W, strain swr1, stronger effect = lower value 1.01 | locus YDR388W, stronger effect = lower value 1 | locus YDR502C, strain sam2, stronger effect = lower value 0.985 | locus YEL037C, strain rad23, stronger effect = lower value 0.986 | locus YER110C, stronger effect = lower value 0.995 | locus YER155C, strain BEM2, stronger effect = lower value 0.941 | locus YFR010W, strain ubp6, stronger effect = lower value 0.942 | locus YGL078C, strain dbp3, stronger effect = lower value 1.03 | locus YGL086W, strain mad1, stronger effect = lower value 0.947 | locus YGL167C, strain pmr1, stronger effect = lower value 0.977 | locus YGL227W, strain vid30, stronger effect = lower value 0.935 | locus YGR078C, strain PAC10, stronger effect = lower value 0.943 | locus YGR135W, strain pre9, stronger effect = lower value 1.01 | locus YGR252W, strain gcn5, stronger effect = lower value 0.967 | locus YHR013C, strain ard1, stronger effect = lower value 0.975 | locus YHR030C, strain SLT2, stronger effect = lower value 0.966 | locus YHR079C, strain IRE1 (second series), stronger effect = lower value 1 | locus YHR079C, strain IRE1, stronger effect = lower value 0.951 | locus YHR094C, strain hxt1, stronger effect = lower value 1.02 | locus YHR200W, strain rpn10, stronger effect = lower value 1.01 | locus YIL073C, strain SPO22, stronger effect = lower value 1.18 | locus YIL125W, strain kgd1, stronger effect = lower value 0.996 | locus YIR030C, strain dcg1, stronger effect = lower value 1 | locus YJL092W, strain hpr5, stronger effect = lower value 0.943 | locus YJL115W, strain asf1, stronger effect = lower value 0.995 | locus YJL134W, strain LCB3, stronger effect = lower value 1.01 | locus YJL154C, strain vps35, stronger effect = lower value 1 | locus YJL168C, strain set2, stronger effect = lower value 1.01 | locus YJR043C, strain POL32, stronger effect = lower value 0.953 | locus YJR066W, strain TOR1, stronger effect = lower value 0.876 | locus YJR075W, strain HOC1, stronger effect = lower value 0.898 | locus YKL009W, strain mrt4, stronger effect = lower value 1.02 | locus YKL068W, stronger effect = lower value 1.01 | locus YKL085W, strain MDH1 (second series), stronger effect = lower value 0.984 | locus YKL085W, strain MDH1, stronger effect = lower value 0.984 | locus YKL190W, strain CNB1, stronger effect = lower value 1 | locus YKR026C, strain gcn3, stronger effect = lower value 0.988 | locus YKR091W, strain srl3, stronger effect = lower value 0.987 | locus YLL041C, strain sdh2, stronger effect = lower value 0.972 | locus YLR058C, strain SHM2, stronger effect = lower value 0.936 | locus YLR102C, strain apc9, stronger effect = lower value 1.01 | locus YLR113W, strain HOG1, stronger effect = lower value 0.928 | locus YLR268W, strain sec22, stronger effect = lower value 0.966 | locus YLR330W, strain CHS5, stronger effect = lower value 0.929 | locus YLR342W, strain FKS1 (second series), stronger effect = lower value 0.796 | locus YLR357W, strain rsc2, stronger effect = lower value 0.909 | locus YLR370C, strain arc18, stronger effect = lower value 0.94 | locus YLR371W, strain rom2, stronger effect = lower value 1.01 | locus YLR384C, strain iki3, stronger effect = lower value 1.01 | locus YLR418C, strain cdc73, stronger effect = lower value 0.901 | locus YML016C, strain PPZ1, stronger effect = lower value 0.978 | locus YML032C, strain rad52, stronger effect = lower value 0.959 | locus YML124C, strain tub3, stronger effect = lower value 1.01 | locus YMR078C, strain ctf18, stronger effect = lower value 1.01 | locus YMR129W, stronger effect = lower value 0.985 | locus YMR223W, strain ubp8, stronger effect = lower value 1.01 | locus YMR263W, strain SAP30, stronger effect = lower value 0.954 | locus YMR307W, strain GAS1, stronger effect = lower value 1 | locus YNL067W, strain RPL9B, stronger effect = lower value 0.92 | locus YNL153C, strain GIM3, stronger effect = lower value 0.968 | locus YNL183C, strain NPR1, stronger effect = lower value 0.888 | locus YNL209W, strain ssb2, stronger effect = lower value 0.965 | locus YNL233W, strain BNI4, stronger effect = lower value 0.9 | locus YNL248C, strain rpa49, stronger effect = lower value 0.894 | locus YNL250W, strain rad50, stronger effect = lower value 1.03 | locus YNL271C, strain bni1, stronger effect = lower value 1.01 | locus YNL298W, strain CLA4, stronger effect = lower value 1.03 | locus YNL322C, strain KRE1 (second series), stronger effect = lower value 0.955 | locus YNR049C, strain mso1, stronger effect = lower value 1 | locus YNR052C, strain pop2, stronger effect = lower value 1.02 | locus YOL012C, strain htz1 0.977 | locus YOL147C, strain pex11, stronger effect = lower value 1.01 | locus YOR001W, strain rrp6, stronger effect = lower value 0.896 | locus YOR061W, strain CKA2, stronger effect = lower value 1 | locus YOR069W, strain VPS5, stronger effect = lower value 0.956 | locus YOR080W, strain dia2, stronger effect = lower value 1 | locus YOR136W, strain idh2, stronger effect = lower value 1 | locus YOR144C, strain elg1, stronger effect = lower value 0.991 | locus YOR231W, strain MKK1, stronger effect = lower value 0.938 | locus YOR316C, strain cot1, stronger effect = lower value 1.02 | locus YPL106C, strain sse1, stronger effect = lower value 0.969 | locus YPL256C, strain CLN2, stronger effect = lower value 0.95 | locus YPR119W, strain clb2, stronger effect = lower value 0.998 | locus YPR141C, strain kar3, stronger effect = lower value 1.03 | locus YPR163C, strain tif3, stronger effect = lower value 1 | locus YPR167C, strain met16, stronger effect = lower value 0.992 | strain wtn01, stronger effect = lower value 0.983
0.542 (active) and 0.952 (inactive): locus YJL095W, strain BCK1, stronger effect = lower value
